Source: PubChem (National Center for Advancing Translational Sciences (NCATS))
This is one part of a sample in which hits are shown more often than they occur.
Cruzain inh Det: inhibitors of Trypanosoma cruzi cruzain with detergent; P25779; purified cruzain, Z-FR-AMC fluorescence, 0.01% Triton; Potency, µM, most hits filed as inhibitors; 200,000 tested, 0.43% active; AID 1478; further: nearly all actives have a fitted effect of over 40% in size
Target sequence (P25779 123-467 limits assumed): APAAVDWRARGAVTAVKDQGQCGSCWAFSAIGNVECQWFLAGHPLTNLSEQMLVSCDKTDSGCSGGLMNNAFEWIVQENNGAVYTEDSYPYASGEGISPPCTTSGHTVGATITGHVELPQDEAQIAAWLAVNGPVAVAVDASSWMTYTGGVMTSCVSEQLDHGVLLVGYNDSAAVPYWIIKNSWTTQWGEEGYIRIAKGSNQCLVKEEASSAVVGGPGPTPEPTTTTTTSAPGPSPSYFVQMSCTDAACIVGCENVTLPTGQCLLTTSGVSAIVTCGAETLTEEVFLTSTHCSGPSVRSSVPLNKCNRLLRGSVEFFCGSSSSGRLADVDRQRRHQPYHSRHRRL
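Read-out: AMC fluorescence (360 nm excitation, 450 nm emission), four reads over 2 min, first-to-third difference used. Conditions: cruzain 1.5 nM, Z-FR-AMC 2 uM, pH 5.5 acetate, 5 mM DTT, 0.01% Triton X-100.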
Cruzain inh noDet: blocks cruzain activity in detergent-free assay | purified cruzain, Z-FR-AMC fluorescence, no detergent | P25779 | 200,000 tested, 2.3% active | Potency, µM, most hits filed as inhibitors; further: nearly all actives have a fitted effect of over 40% in size
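Detergent-free condition (0.00005% Triton X-100) in acetate buffer pH 5.5 with DTT. 1.5 nM enzyme and compound were pre-mixed 15 min, then 2 uM Z-FR-AMC substrate added; reaction progress from fluorescence change between first and third reads (60 s).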
NS1 function inh: influenza NS1 inhibition. Potency, µM (series often up to 46.1 µM). 270,000 tested, 0.4% active. AID 2326; calls by dose curve; further: actives are rising curves; nearly all actives have a fitted effect of over 50% in size
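OD600 was taken as the measure of yeast growth restored by compound in an NS1-expressing S. cerevisiae strain. Cells had been washed out of glucose medium and diluted 1:100 into galactose -URA medium, pH 6.0.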
Numbers stand for hits; ! = not active in a repeat. Unless noted, the call rests on the fitted dose curve; in most records, active means well fitted curve in the direction sought with a large enough effect; inconclusive means small, poorly fitted or top-dose-only effect, or another doubt; inactive means no such curve, though single readings can be large; an effect the other way counts as inactive or inconclusive.

For Cc1ccc(NC(=O)c2noc3c2CC(C(C)(C)C)CC3)cc1 (stereo unspecified) the results were Cruzain inh Det inactive, Cruzain inh noDet 12.6µM and NS1 function inh inactive.
Screening Cc1ccc(-n2c(C)cc(/C=N/NC(N)=S)c2C)cc1 returned Cruzain inh Det inconclusive, Cruzain inh noDet inconclusive and NS1 function inh inactive.
Screening COc1ccc(C2/C=C\CN(C(=O)Oc3ccccc3)CC(=O)N2Cc2ccc(F)cc2)cc1 (stereo unspecified) returned NS1 function inh inactive.
`CC1=NCCc2c1[nH]c1cc(O)ccc21` gave Cruzain inh Det 28µM! and Cruzain inh noDet 13µM!.
COc1cc(N=c2ssnc2Cl)c(OC)cc1Cl was read as Cruzain inh Det inactive, Cruzain inh noDet 25.1µM and NS1 function inh inactive.
`CCOC(=O)c1ccccc1NC(=O)c1cc2c(s1)-c1c(C)cccc1OC2` gave Cruzain inh Det inactive and Cruzain inh noDet inactive.
`O=C(c1ccccc1)c1nn(-c2ccccc2)c2nnc(Cc3ccccc3)c(=O)n12` gave Cruzain inh Det inactive, Cruzain inh noDet 25.1µM and NS1 function inh inactive.
CC(/C=C1\N=C(SCc2ccccc2Cl)SC1=O)=C\c1ccccc1 was read as Cruzain inh Det inactive, Cruzain inh noDet 25µM and NS1 function inh inactive.
`C/C(=N\NC(=O)c1cc(Cl)ccc1O)c1ccc(Br)s1` gave Cruzain inh Det inactive, Cruzain inh noDet 10µM and NS1 function inh inactive.
`COC(=O)c1sc(NC(=O)c2c(OC)cccc2OC)c(C#N)c1C` gave NS1 function inh inactive.
`CCOc1ccccc1NC(=O)C(=O)c1cc(C)n(-c2ccc(F)cc2)c1C` gave Cruzain inh Det inactive and Cruzain inh noDet inactive.
Screening O=C(c1ccc2c(c1)N(Cc1ccccc1F)C(=O)c1ccccc1S2(=O)=O)N1CCC(Cc2ccccc2)CC1 returned Cruzain inh Det inactive and Cruzain inh noDet inactive.
Screening ClC1=C(Cl)C2(Cl)C3C4CC(C5OC45)C3C1(Cl)C2(Cl)Cl (stereo unspecified) returned Cruzain inh Det inactive and Cruzain inh noDet 1.6µM.
For C[C@@H](C(=O)Nc1ccc2ccccc2c1)[C@H]1C[C@]1(C)[C@H](NC(=O)Oc1ccc(F)cc1)c1ccccc1 the results were Cruzain inh Det inactive and Cruzain inh noDet 16µM.
For O=C(CN1C(=O)/C(=C/c2ccccc2)SC1=S)Nc1ncc(Cc2ccccc2)s1 the results were Cruzain inh Det inactive, Cruzain inh noDet 4µM and NS1 function inh inactive.
`C/C(CC(=O)Nc1ccc(OCc2ccccc2)cc1)=N\NC(=O)C(=O)Nc1cccc(C)c1` gave Cruzain inh Det inactive, Cruzain inh noDet 32µM and NS1 function inh inactive.
`CC(C)(C)Nc1nc(Cl)nc(NC2CCCCC2)n1` gave NS1 function inh inactive.
Screening CC(C)Sc1cc(N2CCOCC2)nc(-c2ccccc2)n1 returned Cruzain inh Det inactive, Cruzain inh noDet inactive and NS1 function inh inactive.
Screening O=C(Cc1ccccc1)Nc1ccc(NC(=O)c2cccc(Cl)c2)cc1 returned Cruzain inh Det inactive, Cruzain inh noDet 25.1µM and NS1 function inh inactive.
Screening CC(NC(=O)C1CCC(CNC(=O)[C@@H]2Cc3ccccc3CN2)CC1)c1ccccc1 (stereo partly specified) returned NS1 function inh inactive.
`O=C(COC(=O)c1ccc(Sc2ccccc2)c([N+](=O)[O-])c1)NC1CCCc2ccccc21` (stereo unspecified) gave Cruzain inh Det inactive, Cruzain inh noDet 12.6µM and NS1 function inh inactive.
For COC(=O)Cn1cc(/C=C(/C#N)C(=O)N2CCOCC2)c2ccccc21 the results were NS1 function inh inactive.
`CC(=O)Nc1ncc(Cc2cccc(Cl)c2)s1` gave NS1 function inh inactive.
Cc1ccc(S(=O)(=O)NNC(=O)Nc2cccc(F)c2)c(C)c1 was read as NS1 function inh inactive.
Screening O=C(CN1C(=O)c2ccccc2C1=O)Nc1ccc2c(c1)OCO2 returned Cruzain inh Det inactive, Cruzain inh noDet inactive and NS1 function inh inactive.
CN(c1ccccc1)S(=O)(=O)c1cccc(C(=O)OCC(=O)NCc2ccc3c(c2)OCO3)c1 was read as Cruzain inh Det inactive, Cruzain inh noDet inactive and NS1 function inh inactive.
Screening COc1cccc(-c2cc(C(=O)NCCc3ccc(OC)c(OC)c3)no2)c1 returned Cruzain inh Det inactive and Cruzain inh noDet inactive.
`O=C(Nc1ccc(O)c(-c2nc3ccccc3s2)c1)c1cccs1` gave Cruzain inh Det inactive, Cruzain inh noDet inconclusive and NS1 function inh inactive.
CCn1c(C)cc(/C=C2/NC(=O)N(Cc3ccccc3F)C2=O)c1C was read as Cruzain inh Det inactive, Cruzain inh noDet inconclusive and NS1 function inh inactive.
For Cc1cc(NC(=O)c2ccc(COc3ccc(Cl)c(C)c3)o2)no1 the results were Cruzain inh Det inactive, Cruzain inh noDet 25µM and NS1 function inh inactive.
Cc1ccc(CNC(=O)CCn2cnc3ccccc3c2=O)cc1 was read as Cruzain inh Det inactive and Cruzain inh noDet inactive.
COc1ccc(Cl)cc1-n1c(/C=C/c2cccc3ccccc23)nc2ccccc2c1=O was read as Cruzain inh Det inactive and Cruzain inh noDet 31.6µM.
For S=C(Nc1ccc2cn[nH]c2c1)Nc1ccccc1Cl the results were Cruzain inh Det inactive, Cruzain inh noDet inactive and NS1 function inh inactive.
Screening Cc1ccc(SCC(=O)c2c(C)[nH]c3ccccc23)cc1 returned Cruzain inh Det inactive, Cruzain inh noDet inactive and NS1 function inh inactive.
For Cc1ccc(S(=O)(=O)c2nc(NCc3ccc4c(c3)OCO4)sc2Cl)cc1 the results were Cruzain inh Det inactive, Cruzain inh noDet inconclusive and NS1 function inh inactive.
Oc1c(C=C2N=c3ccccc3=N2)sc(=S)n1-c1ccc(F)cc1 was read as Cruzain inh Det inactive, Cruzain inh noDet 20µM and NS1 function inh inactive.
Screening CCc1nc2ccc(C(=O)N3CCN(c4ccc(Cl)cc4)CC3)cc2nc1CC returned Cruzain inh Det inactive, Cruzain inh noDet inconclusive and NS1 function inh inactive.
For COc1cccc(NC(=O)Nc2cccs2)c1 the results were Cruzain inh Det inactive, Cruzain inh noDet inactive and NS1 function inh inactive.
For Cc1cc(Cc2cc(C)c(N)cc2C)c(C)cc1N the results were NS1 function inh inactive.
`CC(C)c1ccc(NC(=O)Cn2nnc(C(=O)NCc3cccs3)c2N)cc1` gave Cruzain inh Det inactive and Cruzain inh noDet inactive.
`Cc1cccc(C2C3=C(Nc4[nH]n(-c5ccccc5)c(=O)c42)c2ccccc2C3=O)c1` (stereo unspecified) gave Cruzain inh Det inactive, Cruzain inh noDet inconclusive and NS1 function inh inconclusive.
Screening O=C(COC(=O)c1ccc2c(c1)S(=O)(=O)N=C1CCCCCN12)NCc1cccs1 returned NS1 function inh inactive.
`c1cc(CNc2ccc3c(c2)OCO3)ccn1` gave Cruzain inh Det inactive, Cruzain inh noDet inactive and NS1 function inh inactive.
`CC(C)CNC(=O)C1CCN(Cc2ccc(OCc3ccccc3)cc2)CC1` gave Cruzain inh Det inactive, Cruzain inh noDet inactive and NS1 function inh inactive.
Screening CCOc1cc(N(CC)CC)ccc1/C=C(/C#N)c1nc2ccccc2[nH]1 returned Cruzain inh Det inactive, Cruzain inh noDet 32µM and NS1 function inh inactive.
O=C(Nc1ccc(O)c(-c2nc3ccccc3o2)c1)C1(c2ccc(Cl)cc2)CCCC1 was read as Cruzain inh Det inactive, Cruzain inh noDet 5.01µM and NS1 function inh inactive.
